Results filed as inconclusive are left out. Unmarked numbers belong to inactive results. Active and inactive are the calls of the source. Calls follow the shape of the dose curve; as a rule, active = well fitted cell-killing curve with a large enough effect in the repeat runs; inconclusive = weak or mixed curves, or effect the other way; inactive = flat fitted curve, though single readings scatter.
% is scaled to controls: 0 for no effect and ±100 for the full control effect; potency is read from the fitted curve at half-maximal effect.

A short description of the assay: cAMP Responsive Elements (CRE) small molecule antagonists, cell-based qHTS assay: qHTS cell viability counter screen (AID 2060913). Also: nearly all actives have a fitted effect of over 40% in size. The note with it: CRE-bla HEK293T viability, CellTiter-Glo luminescence, 5 h; series mostly up to 92.4 µM; viability change, negative = cytotoxic: at the top concentration. The method in brief:
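CRE-bla HEK293T cells were seeded in assay medium with 10% dialyzed FBS, incubated 18 hrs at 37 C, then exposed to compounds plus 0.25 uM final NKH477 for 3 hrs. Viability was read by CellTiter-Glo luminescence after 30 min, in the same wells.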
In general terms: qHTS replaces the single test concentration by a dilution series.
As to `CCOP(=O)(CN(CCO)CCO)OCC`, the “viability change, negative = cytotoxic” value is 5.94%.

For the compound `Oc1cc(Cl)ccc1Oc1ccc(Cl)cc1Cl`, the Potency was 44.3 µM (active).

As to `Cc1cc(OC(=O)N(C)C)nn1C(=O)N(C)C`, the “viability change, negative = cytotoxic” value was 8.02%.

For `CC(C)C#N`, the “viability change, negative = cytotoxic” value is -23.4%.

For the compound `CCOC(=O)C(Cl)C(C)=O` (stereo not given), the “viability change, negative = cytotoxic” value is -12.1%.

As for `COc1ccccc1N1CCNCC1`, the “viability change, negative = cytotoxic” value is 5.17% [at 42.5 µM].

For `O=C(O)c1cc(I)cc(I)c1I`, the “viability change, negative = cytotoxic” value was 5.2%.

As to `CN(C)CCc1c[nH]c2ccccc12`, the “viability change, negative = cytotoxic” value is -3.07%.

In the case of `CN(C)CCc1c[nH]c2ccc(O)cc12`, the “viability change, negative = cytotoxic” value is -2.57%.

As to `CC(C)(N)Cc1ccc(Cl)cc1`, the “viability change, negative = cytotoxic” value was -2.63% [at 42.5 µM].

On to `CN1CCc2cc(Cl)c(O)cc2[C@H]2c3ccccc3CC[C@@H]21`, for which the “viability change, negative = cytotoxic” value is 8.77% [at 42.5 µM].

As for `C=CCBr`, the “viability change, negative = cytotoxic” value is 0.889%.

`C#CC1(O)CCCCC1`: the “viability change, negative = cytotoxic” value was 3.46%.

As for `CCc1cc(C)cc(CC)c1-c1c(OC(=O)C(C)(C)C)n2n(c1=O)CCOCC2`, the “viability change, negative = cytotoxic” value was -0.316%.

`Cc1ccc(CCl)cc1`: the “viability change, negative = cytotoxic” value is 6.1%.

Consider `O=C(O)C(O)C(O)C(=O)O` (stereo not given), for which the “viability change, negative = cytotoxic” value is -0.0751%.

Consider `CCOP(=S)(OCC)Oc1cnc2ccccc2n1`, for which the Potency entry was “inactive”.

On to `CCC(=O)c1ccccc1`, for which the “viability change, negative = cytotoxic” value was -0.732%.

As to `COCC(=O)N(c1c(C)cccc1C)C(C)C(=O)OC` (stereo not given), the Potency result is “inactive”.

Regarding `SCc1ccco1`, the “viability change, negative = cytotoxic” value was -0.351%.

Turning to `COC(=O)c1ccccc1CS(=O)(=O)NC(=O)Nc1nc(OC)cc(OC)n1`, the “viability change, negative = cytotoxic” value was 2.07%.

Turning to `O=[N+]([O-])c1ccc(CCl)cc1`, the “viability change, negative = cytotoxic” value was -14.8%.

Regarding `C[C@@H]1CC[C@H]2[C@@H](C)C(=O)O[C@@H]3O[C@@]4(C)CC[C@@H]1[C@]32OO4`, the “viability change, negative = cytotoxic” value was 0.924% [at 42.5 µM].

With `Clc1cccc(Cl)c1Cl`, the Potency entry is “inactive”.

In the case of `COCCOCCO`, the “viability change, negative = cytotoxic” value is 1.36%.

Regarding `ClC1(Cl)C2(Cl)C3(Cl)C4(Cl)C(Cl)(Cl)C5(Cl)C3(Cl)C1(Cl)C5(Cl)C24Cl` (stereo not given), the “viability change, negative = cytotoxic” value is 8.62%.

For `CCOP(=S)(OCC)OC(Cl)C(Cl)(Cl)Cl` (stereo not given), the “viability change, negative = cytotoxic” value was 4.73%.

On to `CCCSP(=O)(OCC)Oc1ccc(Br)cc1Cl` (stereo not given), for which the “viability change, negative = cytotoxic” value was -17.2% [at 42.5 µM].

Regarding `NC(=O)CF`, the “viability change, negative = cytotoxic” value is 8.81%.

With `[Cl][Hg][c]1ccccc1`, the Potency was 19.3 µM (active).

With `OCCCBr`, the “viability change, negative = cytotoxic” value is 4.83%.

As to `CC(=O)c1cc(C(C)(C)C)cc2c1CCC2(C)C`, the “viability change, negative = cytotoxic” value is -2.05%.

Take `C[As+](C)(C)CC(=O)[O-]`: the “viability change, negative = cytotoxic” value is 0.624%.

`O=c1nc(O)n(Cl)c(=O)n1Cl`: the Potency entry is “inactive”.

For `CCCCOC(=O)c1ccccc1C(=O)OCc1ccccc1`, the Potency entry was “inactive”.

For `COc1ccc(CO)cc1`, the Potency result is “inactive”.

`CCC1(CCC(C)C)C(=O)NC(=O)NC1=O`: the “viability change, negative = cytotoxic” value was 2.94%.

In the case of `Nc1ccc2ccccc2c1`, the Potency result was “inactive”.

Consider `N#CN`, for which the “viability change, negative = cytotoxic” value is -6.29% [at 240 µM].

For the compound `Clc1cccc(SC2CCNCC2)n1`, the “viability change, negative = cytotoxic” value is -1.69% [at 42.5 µM].
